The full data set covers some 7,900 targets. This sample favours those with a hit. About 0.6% of all pairs of compound and target were hits. Values without a mark were called inactive.
compound: CC1=NC(=CC=C1)C2=C(N=C(N2)C(C)(C)C)C3=CC4=NC=CN=C4C=C3; experiment: log2 fold change, soluble protein after heating vs DMSO (PISA); higher = thermal stabilisation; K562 cells, 10 uM, 30 min; active = over 0.2 and 3.5 SD of the protein, either way, in both replicates (recomputed)
In short: (§1)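 K562 cells at 2×10^6 cells/mL were given 10 μM compound for 30 min. Aliquots then went through 3 min of heating across 48°C-58°C, were pooled, and were extracted in PBS with 0.5% NP-40 at 4°C, and the supernatant after 21,000xg for 90 min was quantified by TMTpro 16plex LC-MS/MS with channel sums equalised. Thermal stability relative to control samples, from duplicates, is given as log2 fold change.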

Chain of UniProt Q9H3P2 (Q9H3P2 whole entry, looked up): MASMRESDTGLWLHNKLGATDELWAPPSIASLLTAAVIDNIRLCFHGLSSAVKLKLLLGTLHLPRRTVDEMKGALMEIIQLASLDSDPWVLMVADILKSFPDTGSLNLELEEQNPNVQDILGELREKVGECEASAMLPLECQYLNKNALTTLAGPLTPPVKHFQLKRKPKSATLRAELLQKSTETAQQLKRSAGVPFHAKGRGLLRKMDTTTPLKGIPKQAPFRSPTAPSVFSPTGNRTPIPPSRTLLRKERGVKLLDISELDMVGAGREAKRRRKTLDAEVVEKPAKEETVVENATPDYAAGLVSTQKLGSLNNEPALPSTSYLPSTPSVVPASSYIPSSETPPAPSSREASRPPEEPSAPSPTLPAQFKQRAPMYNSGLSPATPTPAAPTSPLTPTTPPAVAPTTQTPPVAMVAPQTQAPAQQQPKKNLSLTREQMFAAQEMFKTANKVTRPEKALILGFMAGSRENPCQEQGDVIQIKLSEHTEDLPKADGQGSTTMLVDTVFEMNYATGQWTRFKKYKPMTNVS
Chain of UniProt O60551 (O60551 whole entry, looked up): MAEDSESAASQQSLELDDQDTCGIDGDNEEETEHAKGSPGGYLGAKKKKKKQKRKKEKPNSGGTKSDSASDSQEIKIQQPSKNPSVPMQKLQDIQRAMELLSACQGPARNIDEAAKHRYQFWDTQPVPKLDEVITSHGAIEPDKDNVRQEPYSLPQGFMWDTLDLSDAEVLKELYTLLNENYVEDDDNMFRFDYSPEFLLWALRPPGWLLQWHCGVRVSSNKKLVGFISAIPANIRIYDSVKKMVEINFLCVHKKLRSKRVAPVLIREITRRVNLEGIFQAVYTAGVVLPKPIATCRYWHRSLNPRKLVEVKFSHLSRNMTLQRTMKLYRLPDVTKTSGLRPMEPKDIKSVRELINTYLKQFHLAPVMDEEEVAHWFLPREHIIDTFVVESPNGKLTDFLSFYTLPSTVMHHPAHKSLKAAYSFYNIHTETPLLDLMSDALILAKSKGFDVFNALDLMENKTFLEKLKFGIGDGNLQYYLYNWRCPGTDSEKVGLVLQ
Chain of UniProt Q99549 (Q99549 whole entry, looked up): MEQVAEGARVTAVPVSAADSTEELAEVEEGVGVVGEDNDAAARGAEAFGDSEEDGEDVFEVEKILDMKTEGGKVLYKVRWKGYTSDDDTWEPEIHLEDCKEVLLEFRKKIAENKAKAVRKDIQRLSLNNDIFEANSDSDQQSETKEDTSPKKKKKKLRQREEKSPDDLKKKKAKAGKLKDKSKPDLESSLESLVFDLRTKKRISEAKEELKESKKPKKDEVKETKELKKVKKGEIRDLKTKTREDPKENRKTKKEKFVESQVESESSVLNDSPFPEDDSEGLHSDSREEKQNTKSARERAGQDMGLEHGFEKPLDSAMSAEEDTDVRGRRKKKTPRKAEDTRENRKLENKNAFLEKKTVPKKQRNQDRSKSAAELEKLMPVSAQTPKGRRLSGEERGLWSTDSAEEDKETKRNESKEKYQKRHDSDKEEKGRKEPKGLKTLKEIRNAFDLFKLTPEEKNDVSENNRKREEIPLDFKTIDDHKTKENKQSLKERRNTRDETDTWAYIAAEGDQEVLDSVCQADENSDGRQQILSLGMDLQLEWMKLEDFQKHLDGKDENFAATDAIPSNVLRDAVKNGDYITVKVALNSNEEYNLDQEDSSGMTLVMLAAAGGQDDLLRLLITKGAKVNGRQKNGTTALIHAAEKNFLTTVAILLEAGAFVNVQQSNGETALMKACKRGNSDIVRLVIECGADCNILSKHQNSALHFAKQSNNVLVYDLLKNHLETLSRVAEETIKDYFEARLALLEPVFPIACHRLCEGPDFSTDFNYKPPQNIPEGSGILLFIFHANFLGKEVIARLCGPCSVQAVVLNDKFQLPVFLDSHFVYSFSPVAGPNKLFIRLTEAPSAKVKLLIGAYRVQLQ
Chain of UniProt Q9H081 (Q9H081 whole entry, looked up): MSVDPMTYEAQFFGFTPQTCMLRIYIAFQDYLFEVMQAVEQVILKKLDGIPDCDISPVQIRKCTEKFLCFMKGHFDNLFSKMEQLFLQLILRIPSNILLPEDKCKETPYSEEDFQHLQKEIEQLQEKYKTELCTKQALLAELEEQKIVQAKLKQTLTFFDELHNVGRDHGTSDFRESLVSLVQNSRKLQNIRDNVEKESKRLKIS
Chain of UniProt P00846 (P00846 whole entry, looked up): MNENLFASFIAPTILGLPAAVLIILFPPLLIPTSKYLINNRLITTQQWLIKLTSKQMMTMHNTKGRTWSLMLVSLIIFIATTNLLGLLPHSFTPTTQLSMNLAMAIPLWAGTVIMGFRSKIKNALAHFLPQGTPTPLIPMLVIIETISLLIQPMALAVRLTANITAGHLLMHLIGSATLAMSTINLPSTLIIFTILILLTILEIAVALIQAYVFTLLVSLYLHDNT
Chain of UniProt Q9Y314 (Q9Y314 whole entry, looked up): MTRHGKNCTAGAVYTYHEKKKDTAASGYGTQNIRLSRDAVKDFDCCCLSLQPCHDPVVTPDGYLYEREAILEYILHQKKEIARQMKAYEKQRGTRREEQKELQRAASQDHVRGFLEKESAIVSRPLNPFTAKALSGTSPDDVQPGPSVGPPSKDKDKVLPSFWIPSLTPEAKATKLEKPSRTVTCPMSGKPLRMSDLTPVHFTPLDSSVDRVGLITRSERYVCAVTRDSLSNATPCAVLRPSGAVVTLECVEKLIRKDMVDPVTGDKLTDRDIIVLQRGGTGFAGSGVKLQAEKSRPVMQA
Chain of UniProt Q96DE0 (Q96DE0 whole entry, looked up): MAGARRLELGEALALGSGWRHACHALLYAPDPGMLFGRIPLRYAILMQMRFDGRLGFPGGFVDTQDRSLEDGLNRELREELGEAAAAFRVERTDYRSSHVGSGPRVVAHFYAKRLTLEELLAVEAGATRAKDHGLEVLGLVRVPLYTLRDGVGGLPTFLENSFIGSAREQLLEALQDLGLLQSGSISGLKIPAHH
Chain of UniProt Q15738 (Q15738 whole entry, looked up): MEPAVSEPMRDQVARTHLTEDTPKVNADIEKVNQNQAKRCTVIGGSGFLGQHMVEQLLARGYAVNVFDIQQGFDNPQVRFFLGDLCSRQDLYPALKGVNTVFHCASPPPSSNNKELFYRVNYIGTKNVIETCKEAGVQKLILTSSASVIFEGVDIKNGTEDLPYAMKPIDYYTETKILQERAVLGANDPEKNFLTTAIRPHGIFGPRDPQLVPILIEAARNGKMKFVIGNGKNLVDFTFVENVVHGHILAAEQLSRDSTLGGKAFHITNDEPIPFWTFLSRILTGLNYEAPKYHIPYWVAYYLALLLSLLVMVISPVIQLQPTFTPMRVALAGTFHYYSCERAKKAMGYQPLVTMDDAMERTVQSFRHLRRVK
Chain of UniProt P51956 (P51956 whole entry, looked up): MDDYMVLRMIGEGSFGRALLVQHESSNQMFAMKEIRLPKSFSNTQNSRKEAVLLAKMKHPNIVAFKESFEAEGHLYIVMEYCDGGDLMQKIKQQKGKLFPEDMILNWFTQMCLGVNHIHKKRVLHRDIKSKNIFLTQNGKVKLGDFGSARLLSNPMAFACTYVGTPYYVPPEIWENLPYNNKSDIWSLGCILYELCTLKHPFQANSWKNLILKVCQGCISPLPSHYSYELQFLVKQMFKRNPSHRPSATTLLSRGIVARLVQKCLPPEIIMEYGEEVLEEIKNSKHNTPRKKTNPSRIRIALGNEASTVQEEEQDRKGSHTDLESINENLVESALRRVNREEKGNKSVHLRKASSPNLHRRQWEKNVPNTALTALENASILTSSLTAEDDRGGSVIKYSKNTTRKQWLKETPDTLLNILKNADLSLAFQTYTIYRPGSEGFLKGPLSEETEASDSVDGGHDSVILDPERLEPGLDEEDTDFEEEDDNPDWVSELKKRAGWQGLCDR
Chain of UniProt Q13469 (Q13469 whole entry, looked up): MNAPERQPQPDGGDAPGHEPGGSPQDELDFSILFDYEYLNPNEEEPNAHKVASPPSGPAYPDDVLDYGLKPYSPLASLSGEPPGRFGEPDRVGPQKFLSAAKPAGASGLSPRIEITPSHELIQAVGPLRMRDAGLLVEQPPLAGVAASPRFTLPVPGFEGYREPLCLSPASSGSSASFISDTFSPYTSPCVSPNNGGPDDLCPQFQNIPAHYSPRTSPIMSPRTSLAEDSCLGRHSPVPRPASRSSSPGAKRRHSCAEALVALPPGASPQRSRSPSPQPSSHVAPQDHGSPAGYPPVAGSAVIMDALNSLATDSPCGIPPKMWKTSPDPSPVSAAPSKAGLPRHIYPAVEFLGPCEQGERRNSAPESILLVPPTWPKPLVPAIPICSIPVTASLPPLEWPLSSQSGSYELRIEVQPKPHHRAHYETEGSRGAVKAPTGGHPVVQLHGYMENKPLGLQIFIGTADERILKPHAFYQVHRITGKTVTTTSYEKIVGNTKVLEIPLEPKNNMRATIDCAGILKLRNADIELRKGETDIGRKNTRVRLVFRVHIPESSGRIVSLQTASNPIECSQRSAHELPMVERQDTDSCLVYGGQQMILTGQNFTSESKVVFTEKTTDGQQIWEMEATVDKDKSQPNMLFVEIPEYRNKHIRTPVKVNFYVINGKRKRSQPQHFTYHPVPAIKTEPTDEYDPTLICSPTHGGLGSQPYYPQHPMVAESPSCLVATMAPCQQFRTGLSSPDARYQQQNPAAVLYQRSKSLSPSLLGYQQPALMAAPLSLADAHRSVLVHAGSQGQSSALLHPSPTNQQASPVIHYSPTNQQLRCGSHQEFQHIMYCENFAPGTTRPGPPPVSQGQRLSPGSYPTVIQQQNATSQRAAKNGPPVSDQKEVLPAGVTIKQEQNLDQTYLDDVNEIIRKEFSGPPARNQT
Chain of UniProt Q9BSU3 (Q9BSU3 whole entry, looked up): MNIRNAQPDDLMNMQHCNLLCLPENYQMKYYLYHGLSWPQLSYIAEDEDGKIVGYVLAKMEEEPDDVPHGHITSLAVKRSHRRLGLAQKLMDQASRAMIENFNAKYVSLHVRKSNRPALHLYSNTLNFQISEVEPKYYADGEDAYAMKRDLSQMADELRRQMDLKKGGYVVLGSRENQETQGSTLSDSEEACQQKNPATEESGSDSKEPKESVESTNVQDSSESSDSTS

| Target | log2 fold change |
| --- | --- |
| NAA11 (UniProt Q9BSU3) | 0.021 |
| NSDHL (UniProt Q15738) | -0.001 |
| MIS12 (UniProt Q9H081) | 0.044 |
| NFATC2 (UniProt Q13469) | 0.018 |
| NUDT16 (UniProt Q96DE0) | -0.03 |
| MRPS6 (UniProt P82932) | 0.128 |
| MRPS18B (UniProt Q9Y676) | 0.009 |
| MPHOSPH8 isoform 2 (UniProt Q99549) | -0.022 |
| NEK3 (UniProt P51956) | -0.108 |
| MT-ATP6 (UniProt P00846) | 0.026 |
| MYH11 isoform 2 (UniProt P35749) | 0.004 |
| NMT2 (UniProt O60551) | 0.024 |
| NOSIP (UniProt Q9Y314) | 0.012 |
| NELFA (UniProt Q9H3P2) | 0.092 |

compound: CCCCN(Cc1ccc(C(=O)NO)cc1)C(=O)Nc1ccccc1 [Nexturastat A]; experiment: as above
In short: as §1

| Target | log2 fold change |
| --- | --- |
| MRPS9 (UniProt P82933) | 0.057 |
| NMNAT1 (UniProt Q9HAN9) | 0.132 |
| NOP53 (UniProt Q9NZM5) | 0.264 |
| MT-ND4 (UniProt P03905) | -0.155 |
| NHLRC2 (UniProt Q8NBF2) | -0.055 |
| NME7 (UniProt Q9Y5B8) | 0.024 |
| MRPS16 (UniProt Q9Y3D3) | 0.124 |
| NR2C2 isoform 2 (UniProt P49116) | -0.23 (active) |
| MORC3 (UniProt Q14149) | -0.296 |
| NQO1 (UniProt P15559) | -0.049 |
| NDUFA7 (UniProt O95182) | -0.035 |
| NOB1 (UniProt Q9ULX3) | 0.034 |
| NOP58 (UniProt Q9Y2X3) | 0.161 |
| NEMP1 (UniProt O14524) | -0.057 |
| NA, A0A0B4J2A0 | -0.043 |
| OSBPL8 (UniProt Q9BZF1) | 0.109 |
| NFX1 (UniProt Q12986) | 0.287 |
| OTUD4 (UniProt Q01804) | 0.055 |
| NUMB (UniProt P49757) | 0.09 |

| Target | log2 fold change |
| --- | --- |
| MUL1 (UniProt Q969V5) | -0.022 |
| OXR1 (UniProt Q8N573) | -0.025 |
| NUP210 (UniProt Q8TEM1) | -0.08 |
| MINK1 (UniProt Q8N4C8) | -0.007 |
| NUDT1 (UniProt P36639) | -0.086 |
| NAA11 (UniProt Q9BSU3) | -0.016 |
| NSDHL (UniProt Q15738) | -0.111 |
| MIS12 (UniProt Q9H081) | 0.056 |
| NFATC2 (UniProt Q13469) | 0.12 |
| NUDT16 (UniProt Q96DE0) | -0.003 |
| MRPS6 (UniProt P82932) | 0.076 |
| MRPS18B (UniProt Q9Y676) | 0.031 |
| MPHOSPH8 isoform 2 (UniProt Q99549) | -0.013 |
| NEK3 (UniProt P51956) | -0.033 |
| MT-ATP6 (UniProt P00846) | -0.133 |
| MYH11 isoform 2 (UniProt P35749) | -0.014 |
| NMT2 (UniProt O60551) | -0.037 |
| NOSIP (UniProt Q9Y314) | 0.149 |
| NELFA (UniProt Q9H3P2) | -0.104 |

compound: CCCS(=O)(=O)Nc1ccc(F)c(C(=O)c2c[nH]c3ncc(-c4ccc(Cl)cc4)cc23)c1F [vemurafenib]; experiment: as above
In short: as §1

| Target | log2 fold change |
| --- | --- |
| MRPS9 (UniProt P82933) | -0.043 |
| NMNAT1 (UniProt Q9HAN9) | -0.162 |
| NOP53 (UniProt Q9NZM5) | -0.154 |
| MT-ND4 (UniProt P03905) | 0.004 |
| NHLRC2 (UniProt Q8NBF2) | -0.053 |
| NME7 (UniProt Q9Y5B8) | -0.037 |
| MRPS16 (UniProt Q9Y3D3) | -0.014 |
| NR2C2 isoform 2 (UniProt P49116) | -0.023 |
| MORC3 (UniProt Q14149) | 0.095 |
| NQO1 (UniProt P15559) | 0.027 |
| NDUFA7 (UniProt O95182) | -0.045 |
| NOB1 (UniProt Q9ULX3) | 0.055 |
| NOP58 (UniProt Q9Y2X3) | 0.046 |
| NEMP1 (UniProt O14524) | -0.084 |
| NA, A0A0B4J2A0 | 0.017 |
| OSBPL8 (UniProt Q9BZF1) | 0.074 |
| NFX1 (UniProt Q12986) | 0.148 |
| OTUD4 (UniProt Q01804) | -0.016 |
| NUMB (UniProt P49757) | 0.026 |

| Target | log2 fold change |
| --- | --- |
| MUL1 (UniProt Q969V5) | -0.039 |
| OXR1 (UniProt Q8N573) | 0.023 |
| NUP210 (UniProt Q8TEM1) | -0.002 |
| MINK1 (UniProt Q8N4C8) | -0.004 |
| NUDT1 (UniProt P36639) | -0.004 |
| NAA11 (UniProt Q9BSU3) | 0.145 |
| NSDHL (UniProt Q15738) | 0.07 |
| MIS12 (UniProt Q9H081) | 0.074 |
| NFATC2 (UniProt Q13469) | 0.038 |
| NUDT16 (UniProt Q96DE0) | 0.163 |
| MRPS6 (UniProt P82932) | 0.1 |
| MRPS18B (UniProt Q9Y676) | -0.074 |
| MPHOSPH8 isoform 2 (UniProt Q99549) | -0.02 |
| NEK3 (UniProt P51956) | 0.089 |
| MT-ATP6 (UniProt P00846) | -0.159 |
| MYH11 isoform 2 (UniProt P35749) | 0.051 |
| NMT2 (UniProt O60551) | -0.034 |
| NOSIP (UniProt Q9Y314) | 0.247 |
| NELFA (UniProt Q9H3P2) | 0.06 |

Source: the supplement of paper PMC10849652
